# Screens as filed in PubChem BioAssay.
# JMJD2A Tudor inh: qHTS Assay for Inhibitors of JMJD2A-Tudor Domain. Lysine-specific demethylase 4A (Homo sapiens), O75164. AlphaScreen JMJD2A-Tudor / H3K4me3 peptide binding. Potency, µM (doses to about 114 µM), for the others: top-dose activity change, negative = inhibition, most hits filed as inhibitors. 390,000 compounds, 4.4% hits. AID 504339, 2011; further: on the % scale 0 is the no-effect control and ±100 the full control effect; nearly all actives have a fitted effect of over 50% in size
# PLK1 PBD inh: qHTS for Inhibitors of PLK1-PDB (polo-like kinase 1 - polo-box domain): Primary Screen; Plk1 PBD binding of FITC phosphopeptide, fluorescence polarization; 360,000 compounds, 2.8% hits; Potency, µM, without a hit: max response, negative = inhibition, actives largely listed as inhibitors; Serine/threonine-protein kinase PLK1 (Homo sapiens), P53350; further: series mostly up to about 57 µM; on the % scale 0 is the no-effect control and ±100 the full control effect; nearly all actives have a fitted effect of over 65% in size
# G9a inh: qHTS Assay for Inhibitors of Histone Lysine Methyltransferase G9a; Potency, µM (top dose mostly 102 µM), inactives show at the top dose activity, negative = inhibition, hits mostly inhibitors; G9a H3K9 monomethylation, AlphaScreen, 2 h; AID 504332, 2011; 350,000 compounds, 8.8% hits; further: on the % scale 0 is the no-effect control and ±100 the full control effect; nearly all actives have a fitted effect of over 75% in size
# Target sequence (Q96KQ7 913-1193 limits assumed): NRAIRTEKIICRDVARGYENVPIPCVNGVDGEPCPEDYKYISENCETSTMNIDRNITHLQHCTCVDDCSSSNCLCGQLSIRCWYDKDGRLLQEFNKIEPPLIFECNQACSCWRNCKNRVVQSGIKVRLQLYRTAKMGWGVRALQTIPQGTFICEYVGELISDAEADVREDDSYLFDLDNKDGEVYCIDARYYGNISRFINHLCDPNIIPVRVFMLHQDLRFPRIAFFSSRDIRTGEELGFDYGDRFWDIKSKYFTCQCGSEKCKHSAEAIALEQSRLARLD
#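 Quantitative HTS format: methyltransferase activity on a biotin-tagged H3K9 peptide is measured by AlphaScreen, using a rabbit anti-monomethyl-H3K9 antibody with streptavidin donor and anti-IgG acceptor beads. Final levels are 20 nM enzyme, 500 nM peptide, 20 uM SAM; 2 h RT.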
# HP1b chromo inh: HTS for Inhibitors of HP1-beta Chromodomain Interactions with Methylated Histone Tails; 390,000 compounds, 0.56% hits; AlphaScreen HP1-beta / biotin-H3K9me3 peptide binding; Potency, µM (series often up to 114 µM), for the others: at the top dose activity change, negative = inhibition, hits mostly inhibitors; Chromobox protein homolog 1 (Homo sapiens), P83916; further: nearly all actives have a fitted effect of over 70% in size
# Target sequence (P83916 whole entry, looked up): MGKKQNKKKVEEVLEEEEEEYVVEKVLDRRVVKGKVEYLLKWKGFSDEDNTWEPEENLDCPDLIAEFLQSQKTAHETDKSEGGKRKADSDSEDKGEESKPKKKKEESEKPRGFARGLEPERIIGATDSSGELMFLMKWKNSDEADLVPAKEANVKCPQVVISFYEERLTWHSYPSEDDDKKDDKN
#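 AlphaScreen: HP1-beta (50 nM) preformed 30 min with biotin-H3(1-18)K9me3 peptide (50 nM) in PBS pH 7.4, 0.01% Tween-20. Compound added for 30 min at RT, then streptavidin donor/nickel chelate acceptor beads (10 ug/mL) for 30 min.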
# BAZ2B block: qHTS Assay for Inhibitors of BAZ2B | Potency, µM (highest dose often 114 µM), for the others: at the top dose activity change, negative = inhibition, most hits filed as inhibitors | Bromodomain adjacent to zinc finger domain protein 2B (Homo sapiens), Q9UIF8 | AID 504333, 2011 | AlphaScreen BAZ2B-H3K14Ac peptide displacement | 360,000 compounds, 4.4% hits; further: on the % scale 0 is the no-effect control and ±100 the full control effect; nearly all actives have a fitted effect of over 60% in size
#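 Compounds, titrated to a top concentration of 110 uM, were incubated 30 min at room temperature with preformed BAZ2B/acetyl-K14 H3 peptide complex (50 nM each). Proximity signal was measured by AlphaScreen after 20 min with beads.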
# 12-LOX inh: Primary qHTS assay for inhibitors of human arachidonate 12S-lipoxygenase (ALOX12): Round 2; AID 1671190, 2021; Potency, µM (doses to about 108 µM), for inactives: at the top dose activity change, negative = inhibition, usual class: inhibitors; purified 12hLO, xylenol orange hydroperoxide absorbance; 580,000 compounds, 1.1% hits; further: on the % scale 0 is the no-effect control and ±100 the full control effect
#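 Purified human 12hLO at 150 nM in 25 mM Hepes, 0.01% Triton X-100, pH 7.0, preincubated 15 min at room temperature with compound. Reaction started with 40 uM arachidonic acid, 30 min at room temperature. Hydroperoxide measured by Fe-xylenol orange, 573/405 nm absorbance ratio.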
# Active calls of the source: *; u = inconclusive; x = no result shown; ! = not active in a repeat; [ ] = another dose, or the depositor's remark. Hits are enriched below; roughly 9% of the tested compounds scored in any of these assays. The call rests on the fitted dose curve; in most records, active means well fitted curve in the direction sought with a large enough effect; inconclusive means small, poorly fitted or top-dose-only effect, or another doubt; inactive means no such curve, though single readings can be large; an effect the other way counts as inactive or inconclusive. Potency means the concentration at half of the fitted maximal effect.
SMILES,JMJD2A Tudor inh,PLK1 PBD inh,G9a inh,HP1b chromo inh,BAZ2B block,12-LOX inh
CN(C)c1ccc(C(=S)N2CCOCC2)cc1Br,-15.5%,u,u,-22.6%,5.3%,-18.1%
COc1ccc(S(=O)(=O)N2CCN(Cc3ccc(Cl)cc3)CC2)cc1,10µM*,-0.6%,2.51µM*,u,u,u
COc1ccc(N2CCN(C(=O)c3ccc4c(c3)NC(=O)C(CSCc3ccc(C)cc3)N4)CC2)cc1 (stereo not drawn),x,x,7.94µM*,x,u,x
Cc1ccc(-n2c(-c3cnccn3)n[nH]c2=S)c(Br)c1,15.8µM*,1.5%,17.8µM*,44.1%,-29.6%,u
COc1ccc(C(CC(=O)N2CCCC2)c2c(OC)cc(OC)c3c(-c4ccccc4)cc(=O)oc23)cc1 (stereo not drawn),50.1µM*,u,14.3%[12.7 µM],-15.6%,56.2µM*,u
CN(C)CCNC(=O)C1CCN(Cc2cc3ccccc3n2Cc2ccccc2)CC1,-32.7%,x,-2.8%[59 µM],-4.5%,u,-29.7%
Nc1nnc(SCC(=O)Nc2ccccc2C(F)(F)F)s1,-24.9%,x,30.2%[59 µM],73.4%,24.7%,3.1%
COc1cccc(OCCn2cccc2/C=C2/C(=N)N3OC(C)=CC3=NC2=O)c1,-10.0%,-19.9%,17.8µM*,-2.4%,u,-7.1%
COc1cc(OC)c(C#N)c(SCc2ccccc2)c1,x,x,x,x,x,-18.1%
CCCCCNC(=O)c1cc(S(=O)(=O)N2CCCCC2)ccc1F,-11.2%,-4.3%,-1.3%[12.7 µM],18.1%,8.5%,12.8%
COC(=O)/C=C\C(C#N)(C#N)N=Cc1ccc(OC)cc1,-21.5%,9.47µM*,x,14.6%,x,u
CN1C(c2ccc(F)cc2)=CS/C1=C(/C#N)c1nnc(N2CCOCC2)n1-c1ccccc1,-28.8%,-14.1%,u,32.4%,-22.0%,-18.6%
O=C(NNS(=O)(=O)c1ccccc1[N+](=O)[O-])c1ccncc1,-3.4%,-4.3%,-6.5%[59 µM],12.6%,10.4%,-17.7%
CCOC(=O)CSc1ncc(OC)c(Sc2ccc(OC)cc2)n1,30.6%,-9.2%,108.0%[59 µM],68.1%,13.4%,u
COc1ccccc1C1CN(c2ccccc2)N=C1c1cccs1 (stereo not drawn),148.8%,3.1%,365.3%,326.8%,179.6%,6.31µM*
Cc1nc2ccccc2c(C)c1CC(=O)NCc1ccco1,x,x,x,x,x,-40.9%
CN(C)c1ccc(/C=C(\NC(=O)c2ccccc2)C(=O)NCc2cccnc2)cc1,-9.7%,22.9%,39.8µM*,-2.7%,-17.4%,-27.5%
O=C(c1cccs1)N1CCCC(N2CCN(c3cccc(C(F)(F)F)c3)CC2)C1 (stereo not drawn),-19.4%,-6.6%,-1.2%,2.8%,-29.4%,-20.5%
Cc1ccc(NC(=S)NC(=O)C2CCCCC2)c(Br)c1,2.1%,-2.4%,x,35.5%,x,31.6µM*
O=[N+]([O-])c1cc(F)cc(F)c1Nc1ccc(F)cc1,35.5µM*,-11.7%,x,u,x,-10.2%
O=C(NCc1cc(C(F)(F)F)ccc1Cl)c1cccc2c1C(=O)c1ccc(Cl)cc1S2(=O)=O,x,x,x,x,x,-19.9%
Cc1cc(C)c(NC(=O)c2c[nH]c(=S)n2-c2ccc(F)cc2)c(C)c1,u,-1.8%,2.82µM*,27.8%,-21.1%,u
CCCCOc1ccc(CN2CCSCC2)cc1,28.2µM*,-7.8%,x,u,4.8%,u
O=C(NNC(=O)c1ccccc1-n1cccc1)c1ccc(F)cc1,-0.7%,11.5%,u,39.8%,-30.6%,13.4%
O=C(Nc1cccc(-c2cn3c(n2)SCC3)c1)c1ccc2c(c1)OCO2,u,-8.8%,44.7µM*,-30.7%,u,2.9%
SMILES,JMJD2A Tudor inh,PLK1 PBD inh,G9a inh,HP1b chromo inh,BAZ2B block,12-LOX inh
C#CCn1cc(/C=N/Nc2nc3ccccc3[nH]2)c2ccccc21,50.1µM*,-3.9%,50.1µM*,u,39.8µM*,u
COc1ccc(CC(=O)Nc2ccccc2N2CCCC2)cc1,-35.7%,-9.7%,x,7.3%,u,-10.0%
C=CCNC(=O)C1CC(=O)N(c2ccc(OCC(=O)Nc3ccc(C)cc3)cc2)C1 (stereo not drawn),-6.6%,-1.4%,u,16.8%,-38.8%[57.1 µM],-23.9%
O=C(C(=O)N1CCN(c2ccccc2F)CC1)c1cn(CC(=O)N2CCOCC2)c2ccccc12,u,23.8µM*,19.7%,2.5%,-19.7%,-1.2%
CCC(CC)NC(=O)COC(=O)c1cc(SC)ccc1Cl,-7.9%,-19.0%,12.7%,39.0%,3.0%,-7.5%
O=C(Nc1ccccc1)N1CC[C@@]2(CCCN(C(=O)c3ccncc3)C2)C1,x,x,13.1%[12.7 µM],x,x,12.6%[57.4 µM]
O=C(NCC(c1cccnc1)N1CCN(c2ccccc2)CC1)OCc1ccccc1 (stereo not drawn),-31.4%,0.9%,u,-0.3%,-38.4%,25.3%
CCN1CCN(CC(=O)N2N=C(c3ccc(OC)cc3)CC2c2ccc(OC)cc2)C(=O)C1=O (stereo not drawn),79.4µM*,26.7µM*,3.9%,-5.9%,-23.4%,10.4%
Cc1ccc(O)c(N)c1,-31.7%,-16.0%,9.7%[0.501 µM],3.8%,-4.0%,x
O=C(Cn1cnc([N+](=O)[O-])n1)N/N=C/c1ccc(O)cc1O,63.1µM*,-8.5%,-29.8%,33.9%,28.2µM*,-16.1%
Cc1cnc(CNc2cc(-c3ccc(C(=O)N(C)C)cc3)ncn2)cn1,x,x,12.5%[0.501 µM],x,x,u
Cc1ccc(S(=O)(=O)N2CCN(C(=O)c3cc4cc(C)ccc4nc3C)CC2)cc1,x,x,x,x,x,39.8µM*
Cc1c(C(=O)NCc2ccccc2Cl)sc2ncnc(NCC3CCCO3)c12 (stereo not drawn),x,x,x,x,x,2.3%
Cc1cc(C)c(Cn2cnc3ccccc32)c(C)c1,-9.8%,-24.9%,44.7µM*,36.6%,-16.6%,44.7%
O=C(CN1CCN(CC(=O)Nc2ccccc2Cl)CC1)Nc1ccc2c(c1)OCCO2,16.4%[11.4 µM],-20.4%,25.1µM*,40.0%,-7.7%,0.0%
COC(=O)C1=C(C(=O)OC)[C@@H]2N(C)c3ccc(OC)cc3[C@@]23C[C@@H](C(=O)OC)N(C(=O)NCCBr)C3=N1,u,-8.5%,x,-4.6%,x,-11.4%
CCc1nc2ccc(C(=O)Nc3ccc(NC(C)=O)cc3)cn2c1N(C)CCCc1ccccc1,x,-5.9%,x,x,x,-0.2%
COc1ccc(Nc2nc3ccccc3nc2NS(=O)(=O)c2cccs2)cc1OC,x,x,x,x,x,0.3%
O=C(c1ccc2c(c1)OCCO2)N1CCN(S(=O)(=O)c2c(F)cccc2F)CC1,-11.3%,x,11.6%[2.33 µM],41.3%,2.5%,-0.2%
Cc1ccc(C)c(-n2c(C)cc(/C=N/NC(=O)c3c(C)nc4cc(C)ccn34)c2C)c1,39.8µM*,1.5%,u,-12.2%,-8.9%,-15.1%
